# Hit rate of the full screen: of about 39,000 compounds, about 1,500 (3.8%) were called active. Many of the other results were omitted from the sample, so actives are more common in it than they were.
# Tested on: HSkMC (human skeletal muscle cells)
# Experiment: cytotoxicity call (relative viability < 0.9)
# Conditions: 10 µM
row,SMILES,cytotoxicity call
1,COC1=C(N)C(=O)c2nc(-c3nc(C(=O)O)c(C)c(-c4ccc(OC)c(OC)c4O)c3N)ccc2C1=O,active
2,COc1ccc(CNC(=O)C[C@H]2C[C@H]3c4cc(NC(=O)NC5CCCC5)ccc4O[C@H]3[C@@H](CO)O2)cc1,inactive
3,CC(C)NC(=O)Nc1cccc2c1O[C@@H](CN(C)C(=O)Nc1ccc3c(c1)OCO3)[C@H](C)CN([C@H](C)CO)C2=O,inactive
4,NCc1ccc(C(=O)O)cc1,inactive
5,Cc1ccc(S(=O)(=O)N(C)C[C@@H]2Oc3c(NS(=O)(=O)c4ccccc4)cccc3C(=O)N([C@@H](C)CO)C[C@H]2C)cc1,inactive
6,O=C(Nc1ccc(-c2nc3ccc(NC(=O)c4ccc(Cl)cc4)cc3[nH]2)cc1)c1ccc(Cl)cc1,active
7,NC(=O)[C@H]1[C@@H]2C(=O)O[C@@H](c3ccccc3)[C@@H](c3ccccc3)N2[C@@H](c2ccccc2OCCO)[C@]12C(=O)Nc1ccc(C#CC3=CCCCC3)cc12,active
8,C[C@H]1CN([C@@H](C)CO)C(=O)Cc2cc(NC(=O)C3CCCCC3)ccc2O[C@@H]1CN(C)C(=O)Nc1ccc(C(F)(F)F)cc1,inactive
9,C[C@@H]1COCC(=O)N1,inactive
10,C[C@H](CO)N1C[C@H](C)[C@H](CN(C)CC2CCCCC2)OCCCC[C@H](C)Oc2ccc(NC(=O)c3ccncc3)cc2C1=O,inactive
11,C[C@H](CO)N1C[C@H](C)[C@@H](CN(C)C(=O)Nc2ccccc2)OCCCC[C@H](C)Oc2ccc(NC(=O)Nc3ccc(F)cc3)cc2C1=O,inactive
12,C[C@@H]1CN([C@H](C)CO)C(=O)c2cc(NC(=O)Nc3ccc(C(F)(F)F)cc3)ccc2O[C@@H](C)CCCCO[C@@H]1CN(C)S(=O)(=O)c1cn(C)cn1,inactive
13,C[C@@H]1CN([C@@H](C)CO)C(=O)c2cc(NC(=O)Nc3ccc4c(c3)OCO4)ccc2O[C@H]1CN(C)Cc1ccc(Cl)c(Cl)c1,inactive
14,C[C@@H]1CCCCO[C@@H](CN(C)Cc2ccc(C(F)(F)F)cc2)[C@H](C)CN([C@@H](C)CO)C(=O)c2cc(NC(=O)CCC(F)(F)F)ccc2O1,inactive
15,Cc1noc(C)c1S(=O)(=O)Nc1ccc2c(c1)C(=O)N([C@H](C)CO)C[C@H](C)[C@H](CN(C)C(=O)Nc1ccc3c(c1)OCO3)O2,inactive
16,NCc1cn(Cc2ccc(Cl)c(Cl)c2)cn1,inactive
17,O=C(CN1C(=O)c2cccc3cccc(c23)C1=O)N1CCN(CCN2C(=O)[C@@H]3[C@@H](C2=O)[C@@H]2C=C[C@@H]3C2)CC1,inactive

row,SMILES,cytotoxicity call
1,COc1ccc(-c2cnc3c(c2)C(=O)N([C@@H](C)CO)C[C@@H](C)[C@@H](CN(C)C(=O)C2CCOCC2)O3)cc1,inactive
2,C[C@@H]1CCCCO[C@H](CN(C)Cc2ccc(C(F)(F)F)cc2)[C@@H](C)CN([C@@H](C)CO)C(=O)c2cc(NC(=O)Nc3ccc(C(F)(F)F)cc3)ccc2O1,inactive
3,C[C@H]1CCCCO[C@@H](CN(C)C(=O)C2CCCCC2)[C@@H](C)CN([C@@H](C)CO)C(=O)c2cc(NC(=O)c3ccccc3)ccc2O1,inactive
4,Cc1noc(C)c1NC(=O)Nc1ccc2c(c1)CC(=O)N([C@@H](C)CO)C[C@@H](C)[C@@H](CN(C)Cc1ccc(Oc3ccccc3)cc1)O2,inactive
5,Cc1ccc(S(=O)(=O)Nc2ccc3c(c2)C(=O)N([C@H](C)CO)C[C@H](C)[C@@H](CN(C)C(=O)Nc2ccc(F)cc2)OCCCC[C@H](C)O3)cc1,inactive
6,C[C@H](CO)N1C[C@H](C)[C@@H](CN(C)Cc2ccc3c(c2)OCO3)Oc2c(NC(=O)Nc3ccc(C(F)(F)F)cc3)cccc2C1=O,active
7,CN1C2CCC1CC(OC(c1ccccc1)c1ccccc1)C2.CS(=O)(=O)O (stereo not drawn),inactive
8,C[C@@H]1CN([C@H](C)CO)C(=O)Cc2cc(NS(C)(=O)=O)ccc2O[C@H]1CN(C)S(=O)(=O)c1cccs1,inactive
9,CC(=O)N(C)C[C@@H]1Oc2ncc(C#CC(C)(C)O)cc2C(=O)N([C@@H](C)CO)C[C@H]1C,inactive
10,Cn1nnc2c1CCN(C(=O)CS(C)(=O)=O)[C@@H]2COCC1CC1,inactive
11,C[C@H]1CN([C@@H](C)CO)C(=O)Cc2cc(NC(=O)c3ccncc3)ccc2O[C@H]1CN(C)C(=O)NC1CCCCC1,inactive
12,C[C@@H]1CN([C@@H](C)CO)C(=O)c2cccc(NC(=O)Nc3ccccc3)c2O[C@H]1CN(C)Cc1ccc(Cl)c(Cl)c1,inactive
13,C[C@@H]1CN([C@@H](C)CO)C(=O)Cc2cc(NC(=O)Cn3cnnn3)ccc2O[C@@H]1CN(C)CC1CCCCC1,inactive
14,C[C@H](CO)N1C[C@H](C)[C@H](CN(C)Cc2cccc(C(F)(F)F)c2)Oc2ncc(-c3cccc(C(F)(F)F)c3)cc2C1=O,active
15,C[C@@H]1CCCCO[C@@H](CN(C)Cc2ccc(Cl)c(Cl)c2)[C@H](C)CN([C@@H](C)CO)C(=O)c2cc(N(C)C)ccc2O1,inactive
16,C=CC[C@@H](CC(=O)N[C@H](CO)Cc1ccccc1)C(=O)N[C@H](COC(=O)[C@@H](CC=C)Cc1ccc(F)cc1)Cc1c[nH]c2ccccc12,inactive

# Source: the antibiotic and cytotoxicity screens of Wong et al. (2023)
